In the library only some 2.4% were active in any assay of this set; here they are far more common.
DNA Pol III inh – inhibitors of bacterial DNA polymerase III holoenzyme; reconstituted DNA polymerase III holoenzyme replication, biochemical; Potency, µM (series often up to 57.1 µM); 0.25% of 71,000 active; AID 603
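Reconstituted *E. coli* holoenzyme (0.35 nM Pol III, 1 nM beta, 154 nM SSB, 2 nM primase) was preincubated with compound for 15 min at RT. Synthesis on 1.4 nM ssM13Gori ran 35 min, then was stopped with PicoGreen/EDTA and read as dsDNA fluorescence.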
BRCT inh red – BRCT-phosphoprotein interaction inhibition (red fluorophore) | BRCT-phosphopeptide binding, red fluorescence polarization | P38398 | Potency, µM (series often up to 76.9 µM), actives largely listed as inhibitors | 0.03% of 75,000 active | AID 892
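Fluorescence polarization: 100 nM His-tagged BRCA1 BRCT with 100 nM TAMRA-labelled phospho-BACH1 decapeptide, phosphate buffer pH 7.3 with 150 mM NaCl, DTT, 0.01% Tween 20; 12 min RT. Binding inhibition seen as FP decrease.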
YjeE inh – inhibitors of E. coli YjeE (TsaE) | P0AF67 | purified YjeE enzyme, qHTS inhibition assay | Potency, µM | 0.05% of 71,000 active
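Fluorescence polarization of a BODIPY Texas Red–ADP probe (2 uM) bound to purified YjeE (10 uM) was read after 15 min room-temperature incubation with compounds. Loss of polarization marks inhibitors; ADP serves as titrated control.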
Hsp90 Hop PPI – changes Hsp90-Hop TPR2A binding signal, up or down; AlphaScreen TPR2A-His6 binding biotin-Hsp90 C-terminal peptide; Potency, µM (titrated, usually from 57 µM); 0.44% of 71,000 active; active = well fitted curve in either direction with a large enough effect; inconclusive = small, poorly fitted or top-dose-only effect, or another doubt
BRCT PPI green – BRCA1 BRCT-phosphoprotein interaction inhibition | P38398 | BRCA1 BRCT-phosphopeptide binding, green fluorescence polarization | Potency, µM (titrated, usually from 76.9 µM), most hits filed as inhibitors | 0.05% of 75,000 active | AID 875
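Fluorescence polarization: His-tagged BRCT (~35 kDa BRCA1 C-terminus, 250 nM) bound to 100 nM fluorescein-labeled phosphorylated 10-aa BACH1 peptide, pH 7.3 phosphate buffer with DTT and Tween 20. Compounds incubated 12 min at room temperature; inhibition read as lowered polarization.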
Tau filament bind – binds recombinant human tau filaments; P10636; recombinant tau filaments, thioflavin S fluorescence, 15 h; filaments grown with octadecylsulfate alongside compound; Potency, µM (top dose mostly 57.1 µM); 2% of 71,000 active;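 also: actives lower thioflavin S fluorescence by blocking filaments or displacing dye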
Target sequence (P10636 whole entry, looked up): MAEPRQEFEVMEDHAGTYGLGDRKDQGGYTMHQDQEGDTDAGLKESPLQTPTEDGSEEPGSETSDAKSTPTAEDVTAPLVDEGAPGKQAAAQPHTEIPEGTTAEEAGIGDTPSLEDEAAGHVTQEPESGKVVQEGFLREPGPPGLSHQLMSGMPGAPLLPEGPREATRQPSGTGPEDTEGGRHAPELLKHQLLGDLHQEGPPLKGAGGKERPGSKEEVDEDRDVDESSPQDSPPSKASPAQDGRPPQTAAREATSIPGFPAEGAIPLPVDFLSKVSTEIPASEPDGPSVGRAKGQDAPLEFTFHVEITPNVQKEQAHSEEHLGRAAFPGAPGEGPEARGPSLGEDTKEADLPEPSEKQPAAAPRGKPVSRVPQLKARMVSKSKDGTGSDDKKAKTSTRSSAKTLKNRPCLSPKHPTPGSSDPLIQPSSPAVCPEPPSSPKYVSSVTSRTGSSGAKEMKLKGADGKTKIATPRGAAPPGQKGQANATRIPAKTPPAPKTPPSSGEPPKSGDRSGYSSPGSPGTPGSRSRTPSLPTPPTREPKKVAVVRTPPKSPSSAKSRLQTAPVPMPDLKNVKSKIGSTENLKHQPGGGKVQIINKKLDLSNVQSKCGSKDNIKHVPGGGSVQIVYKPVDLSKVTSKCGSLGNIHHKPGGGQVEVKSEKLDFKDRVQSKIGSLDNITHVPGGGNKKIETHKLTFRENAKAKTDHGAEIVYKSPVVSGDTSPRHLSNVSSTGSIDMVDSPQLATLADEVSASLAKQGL
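ThS-based fibril read: tau 1 uM final, inducer ODS 30 uM final, 37 C for 15 h, ex 450/em 510 nm.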
Hits are given with their value; i = inactive; ? = inconclusive; nt = not tested or not shown; [ ] = another dose, or the depositor's remark. Unless noted, calls follow the shape of the dose curve; as a rule, active = well fitted curve in the direction sought with a large enough effect; inconclusive = small, poorly fitted or top-dose-only effect, or another doubt; inactive = no such curve, though single readings can be large; an effect the other way counts as inactive or inconclusive.

SMILES	DNA Pol III inh	BRCT inh red	YjeE inh	Hsp90 Hop PPI	BRCT PPI green	Tau filament bind
O=C(Nc1ccc(N2CCN(c3ccc(O)cc3)CC2)cc1)Oc1ccccc1	i	i	i	i	i	2µM
S=C(c1ccc(-c2ccccc2Cl)o1)N1CCOCC1	i	i	i	i	i	15.8µM
Cn1c(=O)c2c(nc(/C=C\c3cccc(Cl)c3)n2C)n(C)c1=O	i	i	i	i	i	i
O=c1c2c3c(sc2ncn1/N=C/c1ccco1)CCCC3	i	i	i	i	i	i
CCN1C(=O)c2c(C)nc3ccccc3c2C1=O	i	i	i	i	i	15.8µM
O=C(CCc1ccc(O)cc1)c1c(O)cc(O)cc1O[C@@H]1O[C@@H](CO)[C@@H](O)[C@@H](O)[C@H]1O	i	nt	i	?	nt	?
CCc1ccc2c(c1)[C@]1(C(=O)N2)[C@@H]2C(=O)N(Cc3ccccc3)C(=O)[C@@H]2[C@@H]2CCCN21	i	i	i	i	i	20µM
COc1ccc(-n2c(=O)c(-c3cc(F)cc(F)c3)nc3cnc(N4CCNCC4)nc32)cc1	i	i	i	i	i	3.16µM
CC[N+](CC)(CCNC(=O)C(=O)NCC[N+](CC)(CC)Cc1ccccc1Cl)Cc1ccccc1Cl	i	i	i	i	i	i
CCOCCCn1c(=NC(=O)c2cccnc2)c(C(=O)OCC)cc2c(=O)n3ccccc3nc21	i	i	i	i	i	i
CCCCc1cc(=O)oc2cc(C)c(CN3CCCC3)c(O)c12	i	i	i	i	i	20µM
O=c1c(-c2ccccc2)nc2cnc(N3CCNCC3)nc2n1Cc1cccs1	i	i	i	i	i	5.01µM
c1ccc(-c2cccc(N3CCCC4(CCNCC4)C3)c2)cc1	i	i	i	i	i	?
CCOC(=O)N1CCC(Nc2c(Nc3ccc(C)c(C)c3)c(=O)c2=O)CC1	i	i	i	i	i	20µM
CCNc1ncc2nc(-c3ccc(Cl)cc3)c(=O)n(C[C@H]3CCCO3)c2n1	i	i	i	i	i	i
CCCn1c(C)nc2c(NCCO)nc(C)nc21	i	i	i	i	i	i
O=C(Cc1ccccc1)Nc1nc2ccc(Cl)cc2c2nc(-c3ccco3)nn12	i	i	i	i	i	i
O=C(O)c1ccc(Nc2ccnc3cc(Cl)ccc23)cc1O	i[11.4 µM]	i[15.4 µM]	i	i[11 µM]	i[15.4 µM]	i[11.4 µM]
CN1CCN(c2ccc(NC(=O)Cc3ccccc3)cc2)CC1	i	i	i	i	i	i
Cc1noc(C)c1-c1nc(NC2CCNCC2)c2ccccc2n1	i	i	i	i	i	i
C=CCOC(=O)C(C#N)c1nc2ccccc2nc1N1CCN(Cc2ccc3c(c2)OCO3)CC1 (stereo unspecified)	i	i	i	i	i	1.3µM
S=C(c1ccc(N2CCCC2)cc1)N1CCCCC1	i	i	i	i	i	31.6µM
c1ccc(-c2cccc(N3CCC4(CCNCC4)CC3)c2)cc1	i	i	i	i	i	?
CCN(CC)[C@@H](C)CN1c2ccccc2Sc2ccccc21	i	i	i	i	i	?
COc1ccc(C(=O)N2CCC3(CC2)CCN(c2ccncc2)CC3)cc1	i	i	i	i	i	i
SMILES	DNA Pol III inh	BRCT inh red	YjeE inh	Hsp90 Hop PPI	BRCT PPI green	Tau filament bind
CC(C)(C)c1ccccc1NC(=O)c1ccco1	i	i	i	i	i	i
N#Cc1c(NC(=O)c2ccncc2)sc2c1CCC2	i	i	i	i	i	16µM
CCOC(=O)c1ccc(-n2c(C)nc3ccccc3c2=O)cc1	i	i	i	i	i	i
CCN(CC)c1ccc(NC(=O)c2nc3nc(C)cc(C(F)F)n3n2)cc1	i	i	i	i	i	16µM
O=c1c(-c2ccccc2)nc2cnc(Oc3cccc(Cl)c3)nc2n1C1CC1	i	i	i	i	i	i
O=C(/C=C/c1ccc(O)c(O)c1)OC1C[C@](O)(C(=O)O)C[C@@H](O)[C@H]1O (stereo partly specified)	i	i	i	i	i	i
Cc1cccc(NC(=O)C2CCN(S(=O)(=O)c3cccc4nsnc34)CC2)n1	i	i	i	i	i	i
CCCCCNCCCCC	i	i	i	i	i	i
Cn1c(C(=O)Nc2ccc3c(c2)OCO3)cc2sccc21	i	i	i	i	i	13µM
Cc1nn(Cc2ccccc2)c(C)c1NC(=O)c1cc2nc(-c3ccco3)cc(C(F)(F)F)n2n1	i	i	i	i	i	15.8µM
COc1ccc2[nH]cc(CCNc3ncncc3-c3ccc4c(c3)OCO4)c2c1	i	i	i	i	i	i
CCOc1ccccc1N1CCN(S(=O)(=O)CC)CC1	i	i	i	i	i	i
CN(C)S(=O)(=O)c1ccc(NS(=O)(=O)/C=C/c2ccccc2)cc1	i	i	i	i	i	i
CNc1ccccc1C(C)(C)c1cc(-c2ccco2)n[nH]1	i	i	i	?	i	32µM
O=C1c2ccccc2-c2ccc(NC(=O)[C@H]3CCCC[C@@H]3C(=O)O)cc21	i[11.4 µM]	i[15.4 µM]	i	i[11 µM]	i[15.4 µM]	i[11.4 µM]
COc1ccc(NC2c3ncccc3C(=O)N2Cc2ccccc2)c(OC)c1 (stereo unspecified)	i	i	i	i	i	16µM
N#CCCN1CCN(C(=S)c2ccc(-c3cc(Cl)ccc3Cl)o2)CC1	i	i	i	i	i	2.51µM
COc1ccc(CNC(=O)C(C#N)c2nc3ccccc3nc2N2CCN(C)CC2)cc1 (stereo unspecified)	i	i	i	i	i	3.2µM
CCCc1cc(C(N)=O)c(NC(=O)c2ccoc2C)s1	i	i	i	?	i	i
CC(C)=CCCC(C)C1CC[C@@]2(C)C3=C(CC[C@@]12C)C1(C)CCC(O)C(C)(C)C1CC3 (stereo partly specified)	nt	i	nt	nt	i	nt
CN(CCc1ccc(Cl)c(Cl)c1)C[C@@H](O)COc1ccc(NS(C)(=O)=O)cc1	i	i	i	i	i	i
O=C(/C=C(\O)c1ccccc1)c1ccccc1O	nt	i	nt	nt	i[3.08 µM]	nt
Cc1cccn2c(=O)c3cc(C(=O)NCc4ccco4)c(=N)n(CCc4ccccc4)c3nc12	i	i	i	i	i	1.6µM
Oc1cc(O)c2c(c1)O[C@@H](c1ccc(O)c(O)c1)[C@H](O[C@@]1(c3cc(O)c(O)c(O)c3)Oc3cc(O)cc(O)c3[C@H](O)[C@@H]1O)C2	1µM	i[15.4 µM]	i	?	i[15.4 µM]	i[11.4 µM]
O=c1/c(=C/c2ccccn2)sc2nc3ccccc3n12	i[11.4 µM]	i	i	i[11 µM]	i	0.5µM
O=C(Nc1ccc(Nc2ccccc2)cc1)C1CC1	i	i	i	?	i	10µM
Fc1cccc(Cl)c1/C=N\N=C1c2ccccc2-c2ccccc21	i[11.4 µM]	i[15.4 µM]	i	?	i[15.4 µM]	4µM
CCCN=Cc1sc2ccc(OCC)cc2c1O	i	i	i	i	i	16µM
C[C@]12C=CC(=O)C=C1CC[C@@H]1[C@H]3C[C@@H](O)[C@](O)(C(=O)CO)[C@]3(C)C[C@H](O)[C@]12F	i	nt	i	i	nt	i

Source: PubChem
